Test results taken from PubChem BioAssay (Tox21).
Active and inactive are the calls of the source. Calls follow the shape of the dose curve; as a rule, active = well fitted curve in the direction sought with a large enough effect in the repeat runs; inconclusive = weak or mixed curves; inactive = flat fitted curve, though single readings scatter.

Assay: qHTS assay to test for compound auto fluorescence at 460 nm (blue) in HepG2 cell free culture (AID 720685)
Details: Cell-free culture medium, blue autofluorescence 405/460 nm; series mostly up to 91.3 µM; fluorescence, % of fluorescent control: at the top concentration
From the text: U.S. Tox21 Program National Center for Advancing Translational Sciences [NCATS] NIH Chemical Genomics Center [NCGC] U.S. Environmental Protection Agency [EPA] National Institutes of Environmental Health Sciences [NIEHS] National Toxicology Program [NTP] U.S. Food and Drug Administration [FDA] Tox21 Assay Overview: Compound auto fluorescence often interferes with screening of the compound library against various biological targets and signaling pathways. Some of these compounds may have fluorophoric properties. Such properties may interfere with the assay outputs resulting in false positives and/or negatives. To decrease such complications and ensure the compound activities are relevant in terms of biological response, the Tox21 10K compound library was screened for auto fluorescence. From the fluorophores used as reporter signals in our screening assays, the auto fluorescence equivalencies of compounds against three fluorophores have been evaluated: Triamterene, Fluorescein and Rose Bengal sodium for blue, green and red fluorescence, respectively. The fluorescence intensities were measured using Excitation/Emission wavelengths at 405/460nm, 485/535nm and 540/590nm for blue, green and red labels, respectively. This assay includes the blue fluorescence data.
Tox21 Assay Protocol Summary: 5 uL of culture medium (MEM containing 10% FBS) per well was dispensed into black wall/clear bottom 1536-well plates using a Multidrop Combi Dispenser (ThermoFisher Scientific, Waltham, MA). After 23 nL compound or DMSO vehicle was transferred into assay plate by a pintool work station (Kalypsys, San Diego, CA), fluorescence intensities in the assay plates were measured by an Envision (PerkinElmer, Shelton, CT) plate reader using three labels for measuring blue, green and red fluorescence at […] 460, 535 and 590nm respectively.
% is scaled to controls: 0 for no effect and ±100 for the full control effect.

Compound	fluorescence, % of fluorescent control
C=CCOc1cc(Cl)ccc1C(=O)NCCN(CC)CC	0.0506% [at 46 µM] (inactive)
Cc1ccccc1OCC1CO1 (stereo not given)	0.009% (inactive)
C=C(C)C(=O)OC	0.0689% (inactive)
CC(C)CCC(=O)CCC(C)C	-0.0848% (inactive)
CCCCCCCC[Si](OCC)(OCC)OCC	-0.038% (inactive)
C=C[Si](C)(C)O[Si](C)(C)C=C	0.0227% (inactive)
CC(=O)OC(C)c1ccccc1 (stereo not given)	-0.0763% (inactive)
CN(C1CCCCC1)S(=O)(=O)c1ccccc1N	0.0335% (inactive)
CC(=O)Nc1ncc([N+](=O)[O-])s1	-0.29% [at 46 µM] (inactive)
NC(=O)C1(N2CCCCC2)CCN(CCCC(=O)c2ccc(F)cc2)CC1	-0.0016% [at 46 µM] (inactive)
O=S(=O)(O)CCO	0.0599% [at 95.7 µM] (inactive)
Cc1cc(O)c2c(c1)C(=O)c1cccc(O)c1C2=O	0.0359% [at 46 µM] (inactive)
CCC(=O)OCCC(C)CCC=C(C)C (stereo not given)	0.0132% (inactive)
Cc1nc2ccccc2c(=O)o1	0.0386% (inactive)
Cn1c(=O)c2c(ncn2CC2OCCO2)n(C)c1=O	0.0678% [at 46 µM] (inactive)
Cc1ccccc1N1CCN(CCc2nnc3n2CCCC3)CC1	-0.087% [at 46 µM] (inactive)
SCCSCCS	-0.206% (inactive)
CCOC(=O)CC(CC(=O)OCC)(OC(C)=O)C(=O)OCC	-0.0604% (inactive)
CCCCC/C=C/CC(=O)OC	0.0486% (inactive)
CCOC(=O)CC#N	0.111% (inactive)

Compound	fluorescence, % of fluorescent control
C=CCOc1c(Br)cc(Br)cc1Br	0.0102% (inactive)
CC(=O)OCCCc1ccccc1	-0.0239% (inactive)
Cc1nc(C)nc(N2C[C@@H](C)N(c3ccnc([C@@H](C)O)n3)[C@@H](C)C2)n1	0.131% [at 46 µM] (inactive)
CCC(C)(CCC(C)C)C(=O)[O-].CCC(C)(CCC(C)C)C(=O)[O-].[Zn+2] (stereo not given)	0.0162% (inactive)
CCC1COC(=O)O1 (stereo not given)	-0.0022% (inactive)
FC(F)(F)/C(=N\OCC1OCCO1)c1ccc(Cl)cc1	-0.0125% (inactive)
CCN(Cc1cccc(S(=O)(=O)O)c1)c1ccccc1	0.307% (inactive)
CCS(=O)(=O)CCn1c([N+](=O)[O-])cnc1C	0.0838% [at 18.6 µM] (inactive)
O=C1c2ccccc2-c2ccccc21	-0.191% [at 95.7 µM] (inactive)
COCCOCCOCCOC	-0.0188% (inactive)
COc1cccc2sc(N)nc12	-0.0797% (inactive)
C=CCOCC(CO)(COCC=C)COCC=C	-0.0634% (inactive)
COc1cc2c(Nc3ccc(Br)cc3F)ncnc2cc1OCC1CCN(C)CC1	0.25% [at 46 µM] (inactive)
CCCCOC(=O)[C@@H](C)Oc1ccc(Oc2ccc(C(F)(F)F)cn2)cc1	-0.0256% (inactive)
C=CCOCC(O)CCl (stereo not given)	0.429% (inactive)
C[N+](C)(C)CC(O)CCl (stereo not given)	-0.309% (inactive)
CN[C@@H]1[C@H](O)[C@H](NC)[C@H]2O[C@@]3(O)C(=O)C[C@@H](C)O[C@H]3O[C@@H]2[C@H]1O	0.0605% [at 18.6 µM] (inactive)
CCCCCCCCCOCC1CO1 (stereo not given)	0.0616% [at 95.7 µM] (inactive)
Nc1cc(C(=O)O)ccc1Cl	-0.125% (inactive)
COC(=O)CCC(=O)O	-0.0128% (inactive)
